The text below walks through data of PubChem BioAssay AID1963315 (National Center for Advancing Translational Sciences (NCATS), 2024).

The structures appear in SMILES notation. Inconclusive results are not listed. Unmarked numbers belong to inactive results. The source made the active and inactive calls. Calls follow the shape of the full dose curve.

Tyrosine-protein kinase ABL1 (Homo sapiens), sequence (P00519 whole entry, looked up): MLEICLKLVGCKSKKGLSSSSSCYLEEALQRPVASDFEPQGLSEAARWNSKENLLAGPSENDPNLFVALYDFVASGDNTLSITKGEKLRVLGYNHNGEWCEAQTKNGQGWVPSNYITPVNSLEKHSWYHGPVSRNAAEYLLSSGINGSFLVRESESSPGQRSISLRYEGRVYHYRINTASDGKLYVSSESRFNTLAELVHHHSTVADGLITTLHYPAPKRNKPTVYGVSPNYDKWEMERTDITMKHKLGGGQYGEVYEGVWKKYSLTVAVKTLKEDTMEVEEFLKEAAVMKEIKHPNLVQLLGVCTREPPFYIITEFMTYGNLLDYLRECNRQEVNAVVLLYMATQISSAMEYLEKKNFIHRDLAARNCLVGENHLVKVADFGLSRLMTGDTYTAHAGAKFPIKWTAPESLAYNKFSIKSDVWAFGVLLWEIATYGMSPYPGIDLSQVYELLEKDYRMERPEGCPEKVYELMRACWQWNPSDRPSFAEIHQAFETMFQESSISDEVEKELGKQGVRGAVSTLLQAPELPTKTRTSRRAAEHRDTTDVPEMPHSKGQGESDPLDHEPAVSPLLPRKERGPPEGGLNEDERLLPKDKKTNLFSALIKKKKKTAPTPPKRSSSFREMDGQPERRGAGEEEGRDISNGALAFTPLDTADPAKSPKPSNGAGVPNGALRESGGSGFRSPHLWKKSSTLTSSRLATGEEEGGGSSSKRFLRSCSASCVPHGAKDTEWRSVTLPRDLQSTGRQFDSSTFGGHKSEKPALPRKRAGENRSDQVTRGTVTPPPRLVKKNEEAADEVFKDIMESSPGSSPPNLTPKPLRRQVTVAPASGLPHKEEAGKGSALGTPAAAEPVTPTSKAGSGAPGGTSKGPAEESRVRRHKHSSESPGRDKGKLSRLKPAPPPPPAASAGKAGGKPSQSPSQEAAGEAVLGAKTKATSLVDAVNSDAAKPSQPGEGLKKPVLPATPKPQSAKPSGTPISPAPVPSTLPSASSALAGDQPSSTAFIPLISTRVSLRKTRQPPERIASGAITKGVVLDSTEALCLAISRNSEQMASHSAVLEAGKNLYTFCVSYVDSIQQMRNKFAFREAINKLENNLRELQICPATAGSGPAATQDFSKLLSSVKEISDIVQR

The target in this assay is Tyrosine-protein kinase ABL1 (Homo sapiens) (UniProt P00519). Description: ABL1 kinase (ABL1-N-HiBiT) SDR gain of signal screen. Particulars: Purified ABL1-N-HiBiT enzyme, Nano-Glo HiBiT luminescence, 30 min compound incubation; series mostly up to 32.9 µM; activity change, gain of signal: at the top concentration. The text has this: National Center for Advancing Translational Sciences (NCATS),
National Institute of Health (NIH), Maryland
Discovery and optimization of novel protein-binding ligands underlies many of the methods and applications of biology, drug discovery, clinical diagnostics, and environmental toxicology. Assays for detecting the interaction of, for example, a molecule with a macromolecular target also referred to here as the target of interest (TOI) is dependent on a compatible output technology. Depending on the nature and knowledge surrounding the TOI, whether a receptor, enzyme, regulatory subunit or scaffold, or a sequence-defined nucleic acid folded into a complex tertiary structure, assay strategies can vary widely.
Here we exploit ligand-biased changes in the structural dynamics of the target protein to control reporter alpha complementation allowing a non-competitive, non-functional, non-separation measure of ligand-target interaction.
Secondly, we show the specificity and sensitivity of the SDR for the Abelson tyrosine kinase (ABL1) compared to the serine/threonine protein kinase A, using an enriched chemical library of 128 compounds selected, in part, for activity annotated with ABL1 kinase activity using the Pharos database (3).
(1) A. S. Dixon et al., NanoLuc Complementation Reporter Optimized for Accurate Measurement of Protein Interactions in Cells. ACS Chem Biol 11, 400-408 (2016).
Chemistry & Biology, 19, 1060 - 1072 (2012).
(3) K. J. Kelleher et al., Pharos 2023: an integrated resource for the understudied human proteome. Nucleic Acids Res 51, D1405-D1416 (2023).
PROTOCOL TABLE (as described by Inglese J, Shamu CE and Guy RK. 2007)
SEQUENCE No. (e.g., 1, 2, 3, etc.); […] (e.g., C. elegans, Compounds, Incubation, Read, etc.); VALUE and DESCRIPTION.
1. Reagent. Dispense 4 uL ABL1-N-HiBiT enzyme per well at a final enzyme concentration of 10 nM in buffer without ATP (SDR assay) into columns 2-48 of four replicate Greiner 1536-well white, solid bottom high base, medium plates per assay. Dispense respective buffer without enzyme at 4 uL/well in column 1 of assay plates using BioRaptr 2.
2. Compounds. Library compounds added at 23 nL/well by pin transfer. DMSO neutral control and imatinib positive control added at 25 nL/well, transfer by Mosquito dispenser.
3. Incubation. Incubate enzyme and compounds at room temperature for 30 min, protected from light.
4. Reagent. (SDR assay) Add 3 uL/well of Nano-Glo HiBiT reagent (Promega) to assay plates with or without ATP.
5. Incubation. (SDR assay) Incubate enzyme solution and HiBiT reagent at room temperature for 10 min, protect from light.
6. Detector. (SDR assay) Luminescence measured using CCD-based camera (ViewLux) with settings as follows: Exposure, 1 sec; Gain, High; Speed, Slow; Binning, 2X.
Inglese J, Shamu CE and Guy RK, Reporting data from high throughput screening of small molecule libraries, Nature Chemical Biology, 2007, 3(8): 438-441. doi.org/10.1038/nchembio0807-438.
Background: The HiBiT peptide binds its large partner to form an active luciferase.
`O=C(NCCCNc1nc(Nc2ccc(N3CCOCC3)cc2)ncc1C1CC1)C1CCC1`: the “activity change, gain of signal” value was -15.7%.
As for `O=[N+]([O-])O[C@H]1CO[C@H]2[C@@H]1OC[C@H]2O[N+](=O)[O-]`, the “activity change, gain of signal” value is 8.76%.
The same measure, in the same setting: the figure for `CCNC(=O)C[C@@H]1N=C(c2ccc(Cl)cc2)c2cc(OC)ccc2-n2c(C)nnc21` is 7.17%; for `Cc1[nH]nc2ccc(-c3cncc(OC[C@@H](N)Cc4c[nH]c5ccccc45)c3)cc12` it is -23%.
As to `C/C(O)=C(\C#N)C(=O)Nc1cc(Br)ccc1Br`, the “activity change, gain of signal” value is -83.3%.
For the compound `N#Cc1cn([C@@H]2O[C@H](CO)[C@H](O)[C@@H]2O)c2ncnc(N)c12`, the Potency is 6.05 µM (active).
